Test results published in PubChem BioAssay.

Experiment: changes in parasitized red cell lysis, either direction – P. falciparum Indochina, OD700, 3 h, PSAC antagonist project, primary screen (AID 1156)
Conditions: P. falciparum-infected erythrocytes, osmotic lysis, higher = more signal, called active from +8 up or from −8 down

z-score, inactive:
O=C(NCC(O)CO)[C@@]1(CCS(=O)(=O)c2ccccc2)N=C(c2ccc(OCCCO)cc2)O[C@H]1c1ccccc1 (stereo not given in full) 2.38, COCCCNC(=O)[C@@H]1c2ccccc2C(=O)N(Cc2ccc(OC(F)(F)F)cc2)[C@H]1c1ccc(CO)cc1 0.913, Cc1ccc(F)cc1S(=O)(=O)N[C@H]1CCN(Cc2ccc(OC(C)C)cc2)C1 0.183, CC1CC/C=C\[C@H]2OC34C=CCN(c5ccc(Cl)cc5)C(=O)[C@H]3N(CCCCCCO)C(=O)[C@]4(C)C2C(=O)O1 (stereo not given in full) -0.0544, O=C1C2C=CC(C(O)c3c(F)cccc3Cl)N(Nc3ccc([N+](=O)[O-])cc3)C2C(=O)N1c1ccccc1 (stereo not given) 2.34, [N-]=[N+]=Nc1ccccc1[C@@H]1OC(c2ccc(OCCCO)cc2)=N[C@]1(CCS(=O)(=O)c1ccccc1)C(=O)NCC(O)CO (stereo not given in full) 1.08, C=CC[C@@]1(C(=O)OC)N=C(c2ccc(OCCCO)cc2)O[C@@H]1c1ccccc1N=[N+]=[N-] 4.11, COC(=O)[C@@]1(Cc2ccc(OC)cc2)[C@H]2c3cc(C(=O)N4CCCC4)n(CCn4cc([N+](=O)[O-])nc4C)c3C[C@H]2CN1C(=O)c1ccccc1 0.217, CN1C(=O)C2C(C3CC3)C=C3CN(Cc4cccc(Cl)c4)[C@@H]([C@@H](O)Cc4ccccc4)C3C2C1=O (stereo not given in full) 1.57, COc1ccccc1CN1C(=O)c2ccccc2[C@](Cc2ccccc2I)(C(=O)NCC(C)C)[C@@H]1c1ccc(CO)cc1 2.61

Experiment: plasmodial surface anion channel blockers, osmotic lysis – cell-based, P. falciparum Indochina, OD700, 18 h, primary screen (AID 1157)
Conditions: P. falciparum Indochina infected erythrocytes, osmotic lysis OD700, 18 h; higher = more signal, called active from +8 up or from −8 down

z-score, inactive:
CCOC(=O)C1=CC[C@@H](c2ccc(OC)cc2)N(S(=O)(=O)c2ccc(C)cc2)[C@H]1c1ccc(C)cc1 0.68, CCOC(=O)C[C@H]1[C@H](OC(=O)Cc2ccc3c(c2)OCO3)[C@@H](NC(=O)c2ccc3ccccc3n2)c2cc(OCCCO)ccc2N1C(=O)Cc1ccc(OC)cc1 0.0217, CC(C)(C)N1CC=CC23O[C@@H]4C=CCOC(=O)[C@@H]4[C@H]2C(=O)N(CCO)[C@@H]3C1=O (stereo not given in full) 0.526, CCOC(=O)C1=CC[C@@H](c2ccc(OC)cc2)N(S(=O)(=O)c2ccc(C)cc2)[C@H]1CC -1.62, COc1ccc(NN2C(C(O)c3ccc(I)cc3)C=CC3C(=O)N(C4CCCCC4)C(=O)C32)cc1 (stereo not given) 0.706, C=CCOC(=O)[C@H]1[C@@H]2C(=O)O[C@@H](c3ccccc3)[C@@H](c3ccccc3)N2[C@@H](c2ccc(OCCOC(=O)[C@@H]3C[C@@H]4C(=O)N[C@@H](CCCC[N+](C)(C)C)C(=O)N4[C@@H]3c3ccc(O)cc3)cc2)[C@]12C(=O)Nc1ccc(I)cc12 -0.582, Cc1ccc(S[C@]2(C(=O)NCc3ccccc3)CC(=O)N(Cc3ccccc3C(F)(F)F)[C@@H]2c2ccc(CO)cc2)cc1 -0.802, CC(C)=CCCC(C)=CC(O)C1C=CC2C(=O)NC(=O)C2N1Nc1ccccn1 (stereo not given) -1.94, O=C1O[C@H](c2ccccc2)[C@H](c2ccccc2)N2[C@H]1[C@@H](C(=O)O)[C@]1(C(=O)Nc3ccc(C#CCCO)cc31)[C@H]2c1ccc(OCCO)cc1 0.138, C=CCN1C(=O)[C@@]2(O[C@@H](CCn3cc([C@H](O)c4ccccc4)nn3)[C@H]([Si](C)(C)c3ccc(OC)cc3)[C@H]2C)c2cc(N3C(=O)c4cccc5cccc3c45)ccc21 1.31, NC(=O)NCC#Cc1ccc2c(c1)[C@]1(C(=O)N2)[C@H](c2ccc(OCCO)cc2)N2[C@H](c3ccccc3)[C@H](c3ccccc3)OC(=O)[C@H]2[C@@H]1C(=O)O -1.3, CO[C@H]1O[C@H](CO)[C@@H](OC(=O)Nc2ccc3c(c2)OCO3)[C@H](OC(=O)Nc2ccccc2-c2ccccc2)[C@H]1OC(=O)Nc1ccccc1-c1ccccc1 1.21, CC1CC/C=C\[C@H]2OC34C=CCN(c5ccc6ccccc6c5)C(=O)[C@H]3N(C(C)CO)C(=O)[C@@H]4C2C(=O)O1 (stereo not given in full) 0.233, COC(=O)[C@@]1(Cc2ccc(OC)cc2)[C@H]2c3cc(C(=O)N4CCCC4)n(Cc4ccc(C(F)(F)F)nc4)c3C[C@H]2CN1C(=O)c1ccccc1 3.37, Cc1ccc(C(C)CC(O)C2C=CC3C(=O)N(C)C(=O)C3N2Nc2ccccc2)o1 (stereo not given) 1.17, C=CC[C@@]1(C(=O)N(C)C)N=C(c2ccc(OCCCO)cc2)O[C@@H]1c1ccccc1CN=[N+]=[N-] 1.26, COC(=O)[C@@]1(Cc2ccccc2)[C@H]2c3cc(C(=O)N4CCCC4)n(Cc4ccc(OC)c(OC)c4)c3C[C@H]2CN1C(=O)c1ccccc1 0.861, N#Cc1ccc(NN2C(C(O)C3CC=CCC3)C=CC3C(=O)N(c4ccccc4)C(=O)C32)cc1 (stereo not given) 1.14, C=C(C)[C@@H]1CC=C(C(O)C2C=CC3C(=O)N(c4ccccc4)C(=O)C3N2Nc2ccc([N+](=O)[O-])cc2)CC1 (stereo not given in full) 1.79, COc1ccc([Si](C)(C)[C@H]2[C@H](CCO)O[C@@]3(C(=O)N(Cc4cccc(N(C=O)c5ccccc5)c4)c4ccccc43)[C@@H]2C)cc1 1.82, CCCCC(O)C1C=CC2C(=O)N(c3ccccc3)C(=O)C2N1Nc1ccc([N+](=O)[O-])cc1 (stereo not given) -1.06, COc1ccc([Si](C)(C)[C@@H]2[C@@H](CC(=O)N3CCC[C@H]3CO)O[C@]3(C(=O)N(Cc4ccc(N5CCOC5=O)cc4)c4ccccc43)[C@H]2C)cc1 -0.774, CC(C)NC(=O)[C@@H]1c2ccccc2C(=O)N(Cc2ccccc2C(F)(F)F)[C@H]1c1ccc(CO)cc1 0.596, CCCCCC1=C2CNC(Cc3ccccc3)(C(=O)OC)C=C2C(C)C1=O (stereo not given) 0.422, CN(C)c1ccc(C(O)C2C=CC3C(=O)N(Cc4ccccc4)C(=O)C3N2n2cnnc2)cc1 (stereo not given) -0.553, O=C(NCC(O)CO)[C@@]1(CCS(=O)(=O)c2ccccc2)N=C(c2ccc(OCCCO)cc2)O[C@H]1c1ccccc1 (stereo not given in full) 1.39, COCCCNC(=O)[C@@H]1c2ccccc2C(=O)N(Cc2ccc(OC(F)(F)F)cc2)[C@H]1c1ccc(CO)cc1 0.303, Cc1ccc(F)cc1S(=O)(=O)N[C@H]1CCN(Cc2ccc(OC(C)C)cc2)C1 0.526, CC1CC/C=C\[C@H]2OC34C=CCN(c5ccc(Cl)cc5)C(=O)[C@H]3N(CCCCCCO)C(=O)[C@]4(C)C2C(=O)O1 (stereo not given in full) 0.0625, O=C1C2C=CC(C(O)c3c(F)cccc3Cl)N(Nc3ccc([N+](=O)[O-])cc3)C2C(=O)N1c1ccccc1 (stereo not given) 1.76, [N-]=[N+]=Nc1ccccc1[C@@H]1OC(c2ccc(OCCCO)cc2)=N[C@]1(CCS(=O)(=O)c1ccccc1)C(=O)NCC(O)CO (stereo not given in full) 2.07, C=CC[C@@]1(C(=O)OC)N=C(c2ccc(OCCCO)cc2)O[C@@H]1c1ccccc1N=[N+]=[N-] 5.12, COC(=O)[C@@]1(Cc2ccc(OC)cc2)[C@H]2c3cc(C(=O)N4CCCC4)n(CCn4cc([N+](=O)[O-])nc4C)c3C[C@H]2CN1C(=O)c1ccccc1 0.543, CN1C(=O)C2C(C3CC3)C=C3CN(Cc4cccc(Cl)c4)[C@@H]([C@@H](O)Cc4ccccc4)C3C2C1=O (stereo not given in full) 0.918, COc1ccccc1CN1C(=O)c2ccccc2[C@](Cc2ccccc2I)(C(=O)NCC(C)C)[C@@H]1c1ccc(CO)cc1 0.745
